Each structure is given as a SMILES string. Active and inactive are the calls of the source.

The nature of assay [1]: small molecules captured by biotinylated probe aFSTL3 – biochemical, small-molecule microarray, fluorescence 635/667, stem cell growth factor project, primary screen (AID 1064).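 Also: measures binding of the biotinylated anti-FSTL3 antibody to printed compounds.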 Conditions: higher = more signal.
Assay [2] can be described thus: binders from COS7 lysate, DM2A8 probe, primary screen, torsin A project, cell lysate, small-molecule microarray, fluorescence 635/667 (AID 1065). The note with it: higher = more signal, COS7 lysate expressing mutant human TOR1A.
The nature of assay [3]: small molecules captured by biotinylated probe aFGF2 – biochemical, small-molecule microarray, fluorescence 635/667, stem cell growth factor project, primary screen (AID 1067).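 Also: measures binding of biotinylated aFGF2 protein to printed compounds on slides; z-score merges feature fluorescence and signal-to-noise across triplicate slides.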 The note with it: higher = more signal.
Assay [4] in a line: small molecules captured by biotinylated probe aFGF10 – biochemical, small-molecule microarray, fluorescence 635/667, stem cell growth factor project, primary screen (AID 1071).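 Also: score merges 667 nm spot intensity and signal to noise from triplicate slides.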 The note with it: higher = more signal.
Assay [5] addresses Neurogenic locus notch homolog protein 2 (Homo sapiens) (UniProt Q04721). In words: small molecules binding Notch2 protein – biochemical, small-molecule microarray, 635 nm fluorescence, stem cell growth factors, primary screen (AID 1073). Conditions: higher = more signal.
Assay [6] deals with Pro-neuregulin-1, membrane-bound isoform (Homo sapiens) (UniProt Q02297). In words: small molecules binding neuregulin-1 protein – biochemical, small-molecule microarray, fluorescence 635/667, psychiatric disease protein project, primary screen (AID 1075).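 Also: score combines 667 nm spot fluorescence with signal to noise.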 The note with it: NRG1 binding, 635 nm fluorescence, higher = more signal.
The subject of assay [7] is Neuregulin-1 EGF-like domain. In words: small molecules binding NRG1 EGF domain – biochemical, small-molecule microarray, 635 nm fluorescence, primary screen (AID 1081).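 Also: binding of the protein to compounds printed on small-molecule microarray slides.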 The note with it: higher = more signal.
Assay [8] in a line: FRG1 expression reporter modulators in myotubes – cell-based, C2C12 myotubes, firefly/Renilla luciferase, luminescence, FRG1 inhibition for FSHD, primary screen (AID 1084). Conditions: FRG1 promoter luciferase, higher = more signal, called active from +8 up or from −8 down.
A short description of assay [9]: small molecules captured by biotinylated probe aFST – biochemical, small-molecule microarray, fluorescence 635/667, stem cell growth factor project, primary screen (AID 1086).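 Also: score merges 667 nm fluorescence with signal-to-noise of each printed compound spot.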 The note with it: higher = more signal.
Assay [10] can be described thus: binders of probe aHhip on microarray, primary screen, stem cell growth factor project, biochemical, small-molecule microarray, fluorescence 635/667 (AID 1087).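 Also: score merges spot fluorescence at 667nm with spot signal to noise ratio.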 Conditions: higher = more signal.
Assay [11] concerns PRMT1 (protein arginine N-methyltransferase 1). In words: small molecules binding arginine methyltransferase PRMT1 – biochemical, small-molecule microarray, 635 nm fluorescence, primary screen (AID 1088).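 Also: binding of Prmt1 protein to compounds spotted on small-molecule microarray slides.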 The note with it: higher = more signal.
Assay [12] in a line: growth effects on S. cerevisiae YJM789 – YJM789 clinical isolate, OD600, 24 h, basal, primary screen (AID 1089).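 Also: growth of clinical yeast isolate S. cerevisiae YJM 789 seeded 1000 cells per well; test concentration not given here.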 Conditions: higher = more signal, called active from +8 up or from −8 down.
The nature of assay [13]: S. pombe growth modifiers, basal conditions – strain 972, OD600, 24 h, no modulator, primary screen (AID 1090).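 Also: basal condition with compound alone and no growth modifier present; test concentration not given here.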 The note with it: S. pombe 972 growth, higher = more signal, called active from +8 up or from −8 down.
A short description of assay [14]: budding yeast growth modifiers under rapamycin – strain BY4716, OD600, 96 h, primary screen (AID 1091). Also: test concentration not given here. Conditions: S. cerevisiae BY4716 + rapamycin, higher = more signal, called active from +8 up or from −8 down.
Assay [15] has as its target Torsin-1A-interacting protein 2 (Homo sapiens) (UniProt Q8NFQ8). In words: small molecules binding lysate-expressed LULL1 – cell lysate, human LULL1 lysate, 635/667 nm fluorescence, primary screen (AID 1092).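 Also: probe is lysate of COS7 cells overexpressing human LULL1; score merges per-feature 667 nm fluorescence with signal-to-noise.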 The note with it: small-molecule microarray, hLULL1 lysate binding, 635 nm fluorescence; higher = more signal.
Assay [16] is described as follows: optical density change of DRC41 E. coli – strain DRC41, OD650, 24 h, E. coli filamentation project, primary screen (AID 1093).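 Also: MC1000 strain lacking acrAB efflux and sulA so SOS filamentation is blocked; test concentration not given here.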 Conditions: E. coli DRC41 growth, higher = more signal, called active from +8 up or from −8 down.
Assay [17] is described as follows: probe aLefty2 binding to arrayed compounds – biochemical, biotinylated probe, 635/667 nm fluorescence, primary screen (AID 1094).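 Also: score merges spot fluorescence near 667 nm with spot signal-to-noise ratio.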 The note with it: small-molecule microarray, higher = more signal.
The test system of assay [18] is Noggin (protein binding on small-molecule microarray). In words: small molecules binding Noggin protein – biochemical, 635/667 nm fluorescence, primary screen (AID 1095).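 Also: score merges 667 nm feature fluorescence with signal to noise over triplicate slides.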 The note with it: 635 nm fluorescence, higher = more signal.
The target of assay [19] is Neurogenic locus notch homolog protein 3 (Homo sapiens) (UniProt Q9UM47). In words: small molecules binding NOTCH3 protein – biochemical, 635/667 nm fluorescence, primary screen (AID 1096). Conditions: small-molecule microarray, 635 nm fluorescence, higher = more signal.
The nature of assay [20]: probe aEGFR binding to arrayed compounds – biochemical, biotinylated probe, 635/667 nm fluorescence, primary screen (AID 1097).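 Also: probe is a biotinylated anti-EGFR antibody binding compounds printed on slides; score combines fluorescence near 667 nm and signal to noise of each spot.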 The note with it: small-molecule microarray, higher = more signal.

Pro-neuregulin-1, membrane-bound isoform (Homo sapiens), sequence (Q02297 whole entry, looked up, the tested form may be a part, canonical isoform): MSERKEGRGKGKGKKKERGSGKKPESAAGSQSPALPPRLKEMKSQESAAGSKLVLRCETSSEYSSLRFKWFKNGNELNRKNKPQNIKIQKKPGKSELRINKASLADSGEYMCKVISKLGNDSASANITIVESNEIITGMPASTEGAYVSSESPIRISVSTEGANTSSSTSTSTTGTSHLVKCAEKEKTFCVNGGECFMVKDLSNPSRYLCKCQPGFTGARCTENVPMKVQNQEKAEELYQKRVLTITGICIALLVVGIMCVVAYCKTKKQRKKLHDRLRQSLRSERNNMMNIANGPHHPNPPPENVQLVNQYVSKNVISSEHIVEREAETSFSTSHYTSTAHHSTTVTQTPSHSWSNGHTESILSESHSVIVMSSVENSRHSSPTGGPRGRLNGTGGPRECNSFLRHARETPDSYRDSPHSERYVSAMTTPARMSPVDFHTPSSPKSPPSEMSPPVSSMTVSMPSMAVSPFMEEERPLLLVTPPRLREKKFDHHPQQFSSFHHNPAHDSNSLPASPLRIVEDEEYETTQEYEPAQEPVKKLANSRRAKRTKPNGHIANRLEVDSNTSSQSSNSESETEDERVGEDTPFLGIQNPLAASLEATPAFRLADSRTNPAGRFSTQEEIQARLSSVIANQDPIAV
Neurogenic locus notch homolog protein 3 (Homo sapiens), sequence (Q9UM47 whole entry, looked up): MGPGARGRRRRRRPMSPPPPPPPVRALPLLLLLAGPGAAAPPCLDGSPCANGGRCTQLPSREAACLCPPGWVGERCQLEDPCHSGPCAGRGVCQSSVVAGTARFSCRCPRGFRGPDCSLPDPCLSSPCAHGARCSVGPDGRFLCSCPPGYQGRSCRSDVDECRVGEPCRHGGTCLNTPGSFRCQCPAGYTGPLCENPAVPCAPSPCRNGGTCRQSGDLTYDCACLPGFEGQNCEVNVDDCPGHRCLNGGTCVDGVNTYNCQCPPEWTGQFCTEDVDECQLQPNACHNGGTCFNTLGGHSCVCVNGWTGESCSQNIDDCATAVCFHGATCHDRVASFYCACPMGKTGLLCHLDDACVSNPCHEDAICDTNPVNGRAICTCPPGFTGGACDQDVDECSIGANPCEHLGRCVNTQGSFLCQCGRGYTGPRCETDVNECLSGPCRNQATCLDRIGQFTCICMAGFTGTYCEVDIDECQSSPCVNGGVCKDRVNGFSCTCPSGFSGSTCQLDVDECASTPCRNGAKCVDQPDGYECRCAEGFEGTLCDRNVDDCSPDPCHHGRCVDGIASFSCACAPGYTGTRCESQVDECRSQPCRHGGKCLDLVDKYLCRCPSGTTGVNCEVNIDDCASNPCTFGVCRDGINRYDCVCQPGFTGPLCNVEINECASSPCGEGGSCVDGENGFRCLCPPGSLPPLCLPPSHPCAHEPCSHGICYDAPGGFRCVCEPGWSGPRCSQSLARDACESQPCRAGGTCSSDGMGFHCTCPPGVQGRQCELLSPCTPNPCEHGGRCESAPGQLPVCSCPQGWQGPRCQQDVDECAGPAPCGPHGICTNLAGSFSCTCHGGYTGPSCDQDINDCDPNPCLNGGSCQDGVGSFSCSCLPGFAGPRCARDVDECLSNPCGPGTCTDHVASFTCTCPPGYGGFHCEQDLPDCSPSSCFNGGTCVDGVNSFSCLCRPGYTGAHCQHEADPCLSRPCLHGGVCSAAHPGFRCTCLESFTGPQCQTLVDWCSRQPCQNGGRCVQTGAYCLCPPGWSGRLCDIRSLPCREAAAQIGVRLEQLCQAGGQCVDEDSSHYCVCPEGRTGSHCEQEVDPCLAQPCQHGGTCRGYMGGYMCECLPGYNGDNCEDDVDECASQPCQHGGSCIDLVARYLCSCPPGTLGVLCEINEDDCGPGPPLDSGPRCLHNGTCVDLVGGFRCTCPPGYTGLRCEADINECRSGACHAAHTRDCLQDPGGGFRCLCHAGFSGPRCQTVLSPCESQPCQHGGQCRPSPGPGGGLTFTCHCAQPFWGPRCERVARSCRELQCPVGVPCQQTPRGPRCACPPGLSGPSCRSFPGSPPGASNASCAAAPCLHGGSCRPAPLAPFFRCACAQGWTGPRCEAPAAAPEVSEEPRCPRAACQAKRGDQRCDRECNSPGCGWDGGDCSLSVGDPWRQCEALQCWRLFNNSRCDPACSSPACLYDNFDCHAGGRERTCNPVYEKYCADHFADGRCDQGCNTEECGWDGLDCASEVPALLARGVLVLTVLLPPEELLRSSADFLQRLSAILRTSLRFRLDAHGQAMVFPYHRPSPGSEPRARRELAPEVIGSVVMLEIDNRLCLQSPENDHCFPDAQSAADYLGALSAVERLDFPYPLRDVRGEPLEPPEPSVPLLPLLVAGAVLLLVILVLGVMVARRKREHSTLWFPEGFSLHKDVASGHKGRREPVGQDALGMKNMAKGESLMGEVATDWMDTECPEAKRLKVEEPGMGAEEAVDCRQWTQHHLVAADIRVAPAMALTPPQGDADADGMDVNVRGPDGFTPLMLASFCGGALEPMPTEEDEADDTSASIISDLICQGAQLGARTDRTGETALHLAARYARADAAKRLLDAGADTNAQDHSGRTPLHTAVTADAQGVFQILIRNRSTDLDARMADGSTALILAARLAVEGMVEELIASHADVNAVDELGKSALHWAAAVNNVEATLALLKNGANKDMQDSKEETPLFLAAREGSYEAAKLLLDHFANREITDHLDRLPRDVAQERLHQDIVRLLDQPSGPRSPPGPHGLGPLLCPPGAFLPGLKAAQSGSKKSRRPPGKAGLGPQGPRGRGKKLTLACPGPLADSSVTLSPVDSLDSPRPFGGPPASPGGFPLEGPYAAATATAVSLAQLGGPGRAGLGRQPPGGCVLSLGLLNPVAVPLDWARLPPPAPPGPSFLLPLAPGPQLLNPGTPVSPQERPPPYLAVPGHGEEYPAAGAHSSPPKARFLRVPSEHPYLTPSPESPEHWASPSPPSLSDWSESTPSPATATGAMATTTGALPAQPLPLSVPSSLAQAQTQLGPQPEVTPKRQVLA
Torsin-1A-interacting protein 2 (Homo sapiens), sequence (Q8NFQ8 whole entry, looked up): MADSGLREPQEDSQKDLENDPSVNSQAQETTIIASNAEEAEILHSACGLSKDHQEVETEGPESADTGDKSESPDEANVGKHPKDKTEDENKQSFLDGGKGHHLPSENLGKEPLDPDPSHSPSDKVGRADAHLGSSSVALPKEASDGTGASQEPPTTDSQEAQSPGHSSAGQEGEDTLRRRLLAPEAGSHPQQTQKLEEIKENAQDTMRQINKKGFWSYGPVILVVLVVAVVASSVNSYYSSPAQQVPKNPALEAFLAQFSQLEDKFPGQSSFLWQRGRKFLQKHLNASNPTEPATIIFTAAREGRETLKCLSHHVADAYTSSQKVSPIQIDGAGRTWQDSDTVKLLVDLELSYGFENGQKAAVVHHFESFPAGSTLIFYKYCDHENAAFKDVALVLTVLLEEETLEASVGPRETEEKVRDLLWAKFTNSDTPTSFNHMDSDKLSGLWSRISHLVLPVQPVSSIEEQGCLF

`CC(C)C[C@@H]1NC(=O)[C@H](C(C)C)NC(=O)[C@@]23C(=O)N[C@@H](Cc4ccccc4)C2[C@H](C)[C@@]2(C)O[C@H]2C3/C=C/CC/C=C/CNC1=O` (stereo not given in full): the composite z-score in assay [1] was -0.368; in assay [2], 0.0032; in [3], -0.144; in [4], 0.518; in assay [5], 0.729; in assay [6] it was 0.133. Besides, the composite z-score was 1.02 in [7]; 0.0815 in assay [9]; -0.0061 in [10]; 1.55 in [11]; 2.27 in assay [15]; -0.0346 in [17]. Besides, the composite z-score in assay [18] is 0.782; in assay [19], 1.03; in [20], -0.096. Also, the z-score in assay [8] was -0.537 (inactive); in [12], -0.0106 (inactive); in assay [13] it was -0.328 (inactive); in assay [14], -0.522 (inactive); in assay [16], -0.215 (inactive).

For the molecule `COC(=O)[C@@]1(Cc2ccccc2)[C@H]2c3cc(C(=O)N4CCCC4)n(Cc4ccc(S(C)(=O)=O)cc4)c3C[C@H]2CN1C(=O)c1ccccc1`, the composite z-score in assay [1] is 1; in assay [2], 0.0844; in assay [3] it was 0.371; in assay [4] it was -0.0015; in assay [5], 1.68; in assay [6] it was 1.66. Further, the composite z-score came out at 1.31 in [7]; 1.23 in assay [9]; 0.939 in [10]; 0.375 in [11]; 3.56 in [15]; 0.0495 in assay [17]. Moreover, the composite z-score in assay [18] came out at 0.0689; in [19], 1.01; in assay [20], 0.348. Further, the z-score in [8] is 1.45 (inactive); in [12], 0.527 (inactive); in [13], 0.955 (inactive); in assay [14] it was 0.671 (inactive); in assay [16], -0.47 (inactive).

On to `CC(C)(C)OC(=O)CC[C@]1(C(=O)N2CCOCC2)N=C(c2ccc(OCCCO)cc2)O[C@H]1c1ccccc1N=[N+]=[N-]`, for which the composite z-score is 0.594 in [1]; 0.838 in [2]; 0.0376 in assay [3]; 0.402 in assay [4]; 1.48 in [5]; 1.63 in assay [6]. The composite z-score in [7] came out at 1.28; in assay [9] it was 1.06; in assay [10] it was 0.0515; in assay [11] it was 1.28; in [15] it was 3.25; in assay [17], 0.124. Also, the composite z-score stood at 0.356 in assay [18], 0.671 in assay [19] and 0.0552 in assay [20]. Besides, the z-score was 1.71 (inactive) in [8]; -0.54 (inactive) in [12]; -0.496 (inactive) in assay [13]; -0.531 (inactive) in assay [14]; 1.57 (inactive) in assay [16].

With `COc1ccc(CCNC(=O)[C@@H]2c3ccccc3C(=O)N(Cc3ccccc3Cl)[C@H]2c2ccc(CO)cc2)cc1`, the composite z-score in [1] is 0.199; in assay [2] it was 0.0795; in [3], -0.123; in assay [4] it was 0.218; in assay [5] it was 0.586; in [6] it was 0.8. Further, the composite z-score is 1.38 in assay [7]; 0.19 in assay [9]; -0.214 in assay [10]; 0.533 in assay [11]; 1.65 in assay [15]; -0.0299 in assay [17]. In addition, the composite z-score in [18] was -0.215; in assay [19], 0.124; in assay [20] it was 0.0121. For the same molecule, the z-score in assay [8] was -2.28 (inactive); in assay [12] it was -0.874 (inactive); in [13], -0.96 (inactive); in [14] it was 0.35 (inactive); in assay [16], -0.139 (inactive).

As for `O=C1C[C@@](C(=O)NCC(F)(F)F)(c2ccc([N+](=O)[O-])cc2)[C@@H](c2ccc(CO)cc2I)N1C1CCCCC1`, the composite z-score in assay [1] was -0.0205; in assay [2] it was 0.95; in [3] it was -0.0257; in [4] it was 0.19; in [5], 1.46; in assay [6], 0.811. For the same molecule, the composite z-score was 1.24 in assay [7]; 0.414 in [9]; -0.0994 in assay [10]; 1.55 in [11]; 2.52 in assay [15]; 0.0524 in [17]. Besides, the composite z-score in [18] was found to be 0.572; in assay [19], 1.09; in [20], 0.0721. For the same molecule, the z-score in assay [8] is 0.467 (inactive); in [12] it was -0.732 (inactive); in [13], 0.294 (inactive); in assay [14], 1.16 (inactive); in [16] it was -0.426 (inactive).

With `O=C1NC(=O)C2C1C=CC(C(O)c1cc(C(F)(F)F)cc(C(F)(F)F)c1)N2Nc1ccccn1` (stereo not given), the composite z-score is -0.119 in assay [1]; 0.134 in [2]; -0.0524 in assay [3]; 0.121 in [4]; 0.312 in assay [5]; 0.969 in assay [6]. For the same molecule, the composite z-score in assay [7] was 1.03; in assay [9], 0.138; in assay [10] it was -0.0726; in assay [11], 0.463; in assay [15] it was 1.21; in assay [17] it was 0.05. Moreover, the composite z-score in assay [18] was 0.159; in [19] it was 0.429; in assay [20] it was -0.129. For the same molecule, the z-score in assay [8] is 0.589 (inactive); in [12], 0.307 (inactive); in assay [13], 1.19 (inactive); in assay [14] it was -0.697 (inactive); in assay [16], -1.02 (inactive).

On to `CN1C(=O)C2C=CC(C(O)c3ccco3)N(Nc3ccccc3)C2C1=O` (stereo not given), for which the composite z-score in assay [1] turned out to be 0.034; in assay [2] it was 0.438; in assay [3], 0.0772; in assay [4], 0.321; in assay [5] it was 1.06; in [6], 1.51. The composite z-score is 1.28 in assay [7]; -0.104 in [9]; -0.0581 in assay [10]; 0.941 in assay [11]; 2.52 in assay [15]; 0.0569 in [17]. The composite z-score in [18] is 0.139; in assay [19], 0.275; in assay [20], -0.0976. In addition, the z-score in assay [8] was 0.0122 (inactive); in assay [12] it was 0.312 (inactive); in [13], 0.899 (inactive); in assay [14], 1.74 (inactive); in assay [16], -1.37 (inactive).

`O=C1O[C@H](c2ccccc2)[C@H](c2ccccc2)N2[C@H]1[C@@H](C(=O)N1CCCCCCC1)[C@]1(C(=O)Nc3ccc(C#CCCO)cc31)[C@H]2c1ccccc1OCCO`: the composite z-score in [1] amounted to 3.95; in assay [2] it was 2.92; in [3], 1.08; in assay [4] it was 1.62; in assay [5] it was 1.72; in assay [6], 2.85. For the same molecule, the composite z-score was found to be 1.37 in assay [7]; 3.77 in [9]; 4.26 in [10]; 1.55 in assay [11]; 5.15 in assay [15]; 1.96 in assay [17]. The figures for the composite z-score in assay [18], in assay [19] and in assay [20] were 2.41, 1.01 and 1.34, respectively. Also, the z-score is -0.851 (inactive) in [8]; 2.09 (inactive) in assay [12]; -13.6 (active) in [13]; 4.15 (inactive) in assay [14]; 0.689 (inactive) in assay [16].

For the molecule `CCCC[C@@H]1C[C@H]1[C@@H](NC(=O)C(C)(C)C)c1ccc(C(F)(F)F)cc1`, the composite z-score is 1.54 in assay [1]; 0.466 in assay [2]; -0.0785 in [3]; -0.38 in assay [4]; -1.36 in assay [5]; 0.669 in [6]. Moreover, the composite z-score in assay [7] was 0.55; in [9], -0.347; in assay [10] it was 0.235; in [11] it was 0.648; in [15] it was 0.918; in assay [17] it was 0.0823. Besides, the composite z-score in assay [18] was -1.46; in assay [19] it was -0.434; in assay [20], -0.236. For the same molecule, the z-score is -0.571 (inactive) in assay [8]; 0.213 (inactive) in assay [12]; -2.71 (inactive) in [13]; 0.329 (inactive) in [14]; -1.67 (inactive) in assay [16].
